Results published in PubChem BioAssay.
For part of these data: Measured potencies and affinities stand elsewhere. The source made the active and inactive calls.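 Rule for the calls, unless noted: active = primary screen hit whose calcium fluorescence ratio, in both repeats, exceeds the weak agonist control mean by 3 SD; inactive = the rest.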

Columns and labels:
[1] = test system: TRPC4 beta (transient receptor potential cation channel C4), mouse; experiment: TRPC4 cation channel opening, retest – cell-based, Fluo4 calcium, HEK293 TRPC4beta/mu-opioid, duplicates, 10 µM, confirmation (AID 2426;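 active = fluorescence ratio normalized to control raised more than 50% in primary screen plus both repeat runs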); settings: Fluo4 calcium fluorescence, at 10 µM; stronger effect = higher value
[2] = test system: transient receptor potential cation channel C4 beta (TRPC4), mouse; experiment: TRPC4 cation channel opening, second retest – cell-based, second round, Fluo4, HEK293 TRPC4beta/mu-opioid, 1 µM, confirmation (AID 2461;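 active = primary screen active and over 50% activation in each of two duplicate runs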); settings: Fluo4 calcium fluorescence, at 1 µM; stronger effect = higher value
[3] = test system: TRPC4 (transient receptor potential cation channel C4 beta), mouse; experiment: potentiation of DAMGO EC20 TRPC4 response – cell-based, second round, Fluo-4, HEK293 TRPC4beta/mu-opioid, 1 µM, confirmation (AID 2554;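 active = primary screen hit whose fluorescence ratio, in both repeats, exceeds the weak agonist control mean by 3 SD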); settings: DAMGO EC20, Fluo-4 calcium flux, at 1 µM; stronger effect = higher value
[4] = test system: TRPC4 beta (transient receptor potential cation channel C4), mouse; experiment: potentiation of DAMGO EC20 TRPC4 response – cell-based, Fluo-4, HEK293 TRPC4beta/mu-opioid, confirmation (AID 2555); settings: DAMGO EC20, Fluo-4 calcium flux, at 10 µM; stronger effect = higher value
[5] = target: Short transient receptor potential channel 4 (Mus musculus) (UniProt Q9QUQ5); experiment: blockers of DAMGO-evoked TRPC4 calcium flux – cell-based, Fluo4, HEK293 TRPC4beta/mu-opioid, confirmation (AID 2636;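 active = calcium signal cut by more than 3 SD below the full-agonist control yet still positive, in both repeats and the earlier primary screen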); settings: at 10 µM; stronger effect = higher value
Short transient receptor potential channel 4 (Mus musculus), sequence (Q9QUQ5 whole entry, looked up): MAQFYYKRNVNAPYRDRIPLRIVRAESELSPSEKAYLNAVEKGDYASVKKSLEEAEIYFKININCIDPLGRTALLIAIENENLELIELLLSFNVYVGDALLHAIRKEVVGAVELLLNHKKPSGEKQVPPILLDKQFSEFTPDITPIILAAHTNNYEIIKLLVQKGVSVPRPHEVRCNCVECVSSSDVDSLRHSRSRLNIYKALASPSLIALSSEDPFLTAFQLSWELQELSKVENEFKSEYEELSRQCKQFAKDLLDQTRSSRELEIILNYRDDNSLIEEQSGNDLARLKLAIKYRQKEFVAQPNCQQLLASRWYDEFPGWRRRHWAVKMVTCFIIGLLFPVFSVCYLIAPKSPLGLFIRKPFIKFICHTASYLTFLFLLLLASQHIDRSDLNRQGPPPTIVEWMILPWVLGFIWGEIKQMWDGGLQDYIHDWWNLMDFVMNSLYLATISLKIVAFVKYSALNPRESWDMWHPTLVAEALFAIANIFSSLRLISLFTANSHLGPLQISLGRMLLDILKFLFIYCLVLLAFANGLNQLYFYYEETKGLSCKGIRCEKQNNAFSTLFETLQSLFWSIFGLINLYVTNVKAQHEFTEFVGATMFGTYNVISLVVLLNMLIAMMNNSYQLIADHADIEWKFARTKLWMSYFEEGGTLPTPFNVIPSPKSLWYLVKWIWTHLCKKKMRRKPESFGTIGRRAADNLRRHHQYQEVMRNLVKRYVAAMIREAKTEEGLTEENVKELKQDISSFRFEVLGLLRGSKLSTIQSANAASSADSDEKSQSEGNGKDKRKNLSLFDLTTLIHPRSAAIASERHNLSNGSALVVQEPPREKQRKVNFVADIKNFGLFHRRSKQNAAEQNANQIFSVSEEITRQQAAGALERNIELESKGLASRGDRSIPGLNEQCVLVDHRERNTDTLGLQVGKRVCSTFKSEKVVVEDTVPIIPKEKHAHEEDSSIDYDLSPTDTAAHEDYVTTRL

[6] = target: Short transient receptor potential channel 4 (Mus musculus) (UniProt Q9QUQ5); experiment: blockers of DAMGO-evoked TRPC4 calcium flux – cell-based, second round, Fluo4, HEK293 TRPC4beta/mu-opioid, 1 µM, confirmation (AID 2637;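 active = calcium signal ratio cut to more than 3 SD under the fully stimulated control mean yet still positive, in both repeats and the primary screen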); settings: at 1 µM; stronger effect = higher value
[7] = target: Short transient receptor potential channel 4 (Mus musculus) (UniProt Q9QUQ5); experiment: calcium entry via TRPC4 opening agents – cell-based, HEK293 TRPC4/mu-opioid, Fluo-4 calcium, dose response (AID 434937;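 active = primary screen activator hit with a dose response curve and TRPC4 channel activation at any tested dose; inactive = no activation, no dose response, or not a primary hit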)
[8] = target: Short transient receptor potential channel 4 (Mus musculus) (UniProt Q9QUQ5); experiment: potentiation of DAMGO-evoked TRPC4 calcium signal – cell-based, HEK293 TRPC4/mu-opioid, Fluo-4 calcium, EC20 DAMGO, dose response (AID 434941;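 active = earlier screen potentiator hit that boosts the TRPC4 ion channel at some dose, with a dose response; inactive = no potentiation, no dose response, or not a prior hit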;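 note: calcium entry triggered by an EC20 dose of DAMGO at the co-expressed mu-opioid receptor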)
[9] = target: Short transient receptor potential channel 4 (Mus musculus) (UniProt Q9QUQ5); experiment: block of DAMGO-driven TRPC4 calcium entry – cell-based, HEK293 TRPC4/mu-opioid, Fluo-4 calcium, dose response (AID 434942;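 active = primary screen inhibitor hit that blocks the TRPC4 channel at some tested dose, yielding a dose curve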)
[10] = target: Short transient receptor potential channel 6 (Mus musculus) (UniProt Q61143); experiment: TRPC6 blockade by TRPC4 inhibitor hits – cell-based, HEK293, membrane potential dye, duplicate, selectivity assay for TRPC4 inhibitor project, confirmation (AID 434948;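 active = active in primary screen and both duplicates, each dropping signal beyond three positive-control SD with fluorescence still positive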); settings: HEK293 TRPC6, membrane potential dye fluorescence, at 10 µM, stimulated with maximal-effect acetylcholine; stronger effect = higher value
Short transient receptor potential channel 6 (Mus musculus), sequence (Q61143 whole entry, looked up): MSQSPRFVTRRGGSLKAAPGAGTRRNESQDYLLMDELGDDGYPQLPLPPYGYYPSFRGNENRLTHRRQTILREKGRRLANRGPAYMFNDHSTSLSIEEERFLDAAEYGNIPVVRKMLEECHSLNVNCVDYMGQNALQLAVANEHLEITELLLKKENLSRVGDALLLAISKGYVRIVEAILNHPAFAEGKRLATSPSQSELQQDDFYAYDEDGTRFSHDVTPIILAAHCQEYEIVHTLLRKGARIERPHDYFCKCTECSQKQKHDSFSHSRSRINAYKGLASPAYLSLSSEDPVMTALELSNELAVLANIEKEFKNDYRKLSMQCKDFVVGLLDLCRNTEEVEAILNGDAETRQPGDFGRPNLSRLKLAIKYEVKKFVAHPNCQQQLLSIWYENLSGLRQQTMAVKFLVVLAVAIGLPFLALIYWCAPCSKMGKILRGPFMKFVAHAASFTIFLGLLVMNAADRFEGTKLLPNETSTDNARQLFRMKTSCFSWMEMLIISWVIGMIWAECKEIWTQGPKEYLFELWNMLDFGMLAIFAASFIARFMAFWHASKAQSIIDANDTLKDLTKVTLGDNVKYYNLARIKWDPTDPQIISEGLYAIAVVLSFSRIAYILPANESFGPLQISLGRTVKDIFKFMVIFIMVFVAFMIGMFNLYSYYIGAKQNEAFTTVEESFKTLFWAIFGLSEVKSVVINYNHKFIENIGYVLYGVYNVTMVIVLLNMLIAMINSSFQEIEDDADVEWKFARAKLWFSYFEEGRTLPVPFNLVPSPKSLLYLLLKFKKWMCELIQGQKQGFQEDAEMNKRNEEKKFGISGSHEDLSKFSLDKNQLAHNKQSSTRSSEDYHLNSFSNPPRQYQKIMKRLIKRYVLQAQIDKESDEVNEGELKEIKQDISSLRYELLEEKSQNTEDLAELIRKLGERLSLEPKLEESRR

[11] = target: Short transient receptor potential channel 6 (Mus musculus) (UniProt Q61143); experiment: TRPC6 opening by TRPC4 activator hits – cell-based, HEK293, membrane potential dye, duplicate, selectivity assay for TRPC4 activator project, confirmation (AID 434950;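 active = membrane potential signal rise above negative control mean plus 3 SD in both duplicates, also active in the earlier TRPC4 screen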;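 for activation: 0% = buffer only wells and 100% = acetylcholine maximal-effect wells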); settings: HEK293 TRPC6, membrane potential fluorescence, at 10 µM; activation: stronger effect = higher value; outcome: activation
[12] = target: Short transient receptor potential channel 6 (Mus musculus) (UniProt Q61143); experiment: positive modulators of mouse TRPC6 channel – HEK293 cells, membrane potential dye, duplicate, selectivity assay for TRPC4 potentiator project, confirmation (AID 434952;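 active = compound raising the membrane signal above positive-control mean plus 3 SD in both repeats, and a primary screen hit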); settings: HEK293 TRPC6, membrane potential dye fluorescence, at 10 µM, maximal acetylcholine added after compound; stronger effect = higher value
[13] = target: Short transient receptor potential channel 4 (Mus musculus) (UniProt Q9QUQ5); experiment: calcium flux activators in TRPC4/5HT1a cells, counter-screen for TRPC4 activator project, cell-based, second counter screen, HEK293 TRPC4/5HT1a, Fluo-4 (AID 434977;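 active = calcium signal rise above buffer-control mean plus 5 SD in both duplicates, and also a hit in the primary screen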;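 for activation: plate controls were assay buffer for no effect and maximal serotonin response for full effect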); settings: Fluo-4 calcium flux, at 10 µM; stronger effect = higher value
[14] = serotonin-gated TRPC4 signal block – cell-based, second counter screen, HEK293 TRPC4/5HT1a, Fluo-4, counter-screen for TRPC4 inhibitor project, confirmation (AID 434978;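 active = primary screen active whose calcium signal fell more than 3 SD beyond the full-serotonin control mean in both duplicate plates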;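 for outcome: serotonin given first at submaximal then at maximal dose after compound preincubation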); settings: Fluo-4 calcium flux, at 10 µM, serotonin added to trigger calcium flux; stronger effect = higher value
[15] = test system: TRPC4 (mouse), co-expressed with 5HT1a in HEK293; experiment: enhancement of serotonin-evoked TRPC4 response – cell-based, second counter screen, HEK293 TRPC4/5HT1a, Fluo-4, counter-screen for TRPC4 potentiator project, confirmation (AID 434979;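 active = signal rise over 3 SD above mean of control wells given weak agonist, in both repeats and first screen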); settings: Fluo-4 calcium flux, at 10 µM, serotonin added at its EC20 dose; stronger effect = higher value
[16] = nonspecific calcium rise without TRPC4 – cell-based, HEK293 mu-opioid receptor line, counter-screen for TRPC4 activator project, confirmation (AID 449723;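 active = hit in primary screen, with calcium signal over 5 SD above buffer well mean in both duplicates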;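 note: counter screen cells carry the mu-opioid receptor alone and lack TRPC4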); settings: HEK293 mu-opioid cells, Fluo-4 calcium fluorescence, at 10 µM; stronger effect = higher value
[17] = nonspecific potentiation of DAMGO calcium response – cell-based, HEK293 mu-opioid receptor line, counter-screen for TRPC4 allosteric potentiator project, confirmation (AID 449724;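 active = calcium signal rise more than 3 SD above the low-dose agonist control mean, in both duplicate plates and the primary screen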); settings: HEK293 mu-opioid receptor cells, Fluo-4 calcium flux, at 10 µM, compound added before EC20 DAMGO stimulus; stronger effect = higher value

Cc1cc2oc(C(=O)N(Cc3cccs3)C3CCS(=O)(=O)C3)cc(=O)c2cc1Cl (stereo not given)
inactive: outcome [1] | outcome [2] | outcome [3] | outcome [5] | outcome [6] | outcome [7] | outcome [8] | outcome [9] | outcome [10] | outcome [11] | outcome [12] | outcome [13] | outcome [14] | outcome [16] | outcome [17]
active: potentiation [4] 40% | potentiation [15] 66.3%

CCOc1cccc(CN2CCCC(C(=O)c3cccc(C(F)(F)F)c3)C2)c1O (stereo not given)
active: inhibition [5] 77% | inhibition [14] 42.2%
inactive: outcome [1] | outcome [2] | outcome [3] | outcome [4] | outcome [6] | outcome [7] | outcome [8] | outcome [9] | outcome [10] | outcome [11] | outcome [12] | outcome [13] | outcome [15] | outcome [16] | outcome [17]

Cc1nn2c(N3CCN(C)CC3)c3c(nc2c1-c1ccccc1)CCCC3
inactive: outcome [1] | outcome [2] | outcome [3] | outcome [4] | outcome [5] | outcome [6] | outcome [7] | outcome [8] | outcome [9] | outcome [10] | outcome [11] | outcome [12] | outcome [13] | outcome [14] | outcome [15] | outcome [16] | outcome [17]

COc1ccc2c(c1)c1ncn(CCN3CCCC3)c(=O)c1n2C
inactive: outcome [1] | outcome [2] | outcome [4] | outcome [5] | outcome [6] | outcome [7] | outcome [8] | outcome [9] | outcome [10] | outcome [11] | outcome [12] | outcome [13] | outcome [14] | outcome [16] | outcome [17]
active: potentiation [3] 13% | potentiation [15] 12.8%

COc1ccc(NC(C)=O)cc1NC(C)C(=O)Nc1cc(C(F)(F)F)ccc1N1CCOCC1 (stereo not given)
inactive: outcome [1] | outcome [2] | outcome [3] | outcome [4] | outcome [5] | outcome [6] | outcome [7] | outcome [8] | outcome [9] | outcome [10] | outcome [11] | outcome [12] | outcome [13] | outcome [14] | outcome [16] | outcome [17]
active: potentiation [15] 14.5%

Clc1ccc2nc(CN3CCCc4ccccc43)cn2c1
active: potentiation [4] 12% | potentiation [15] 28%
inactive: outcome [1] | outcome [2] | outcome [3] | outcome [5] | outcome [6] | outcome [7] | outcome [8] | outcome [9] | outcome [10] | outcome [11] | outcome [12] | outcome [13] | outcome [14] | outcome [16] | outcome [17]

Cc1ccc(C)c(N(CC(=O)NC2CCCC2)C(=O)c2csnn2)c1
inactive: outcome [1] | outcome [2] | outcome [3] | outcome [4] | outcome [5] | outcome [6] | outcome [7] | outcome [8] | outcome [9] | outcome [10] | outcome [12] | outcome [13] | outcome [14] | outcome [15] | outcome [16] | outcome [17]
active: activation [11] 30%

CC1(C)CN=c2s/c(=C\c3ccc(Cl)cc3)c(=O)n2C1
active: potentiation [15] 25.3%
inactive: outcome [1] | outcome [2] | outcome [3] | outcome [4] | outcome [5] | outcome [6] | outcome [7] | outcome [8] | outcome [9] | outcome [10] | outcome [11] | outcome [12] | outcome [13] | outcome [14] | outcome [16] | outcome [17]

Cc1ccc(-n2c(C)cc(C)c(C#N)c2=O)cc1Cl
active: activation [13] 11.4%
inactive: outcome [1] | outcome [2] | outcome [3] | outcome [4] | outcome [5] | outcome [6] | outcome [7] | outcome [8] | outcome [9] | outcome [10] | outcome [11] | outcome [12] | outcome [14] | outcome [15] | outcome [16] | outcome [17]

Cc1cccc(NC(=O)CNC(=O)CN2C(=O)NC3(CCCCC3C)C2=O)c1C (stereo not given)
inactive: outcome [1] | outcome [2] | outcome [3] | outcome [4] | outcome [5] | outcome [6] | outcome [7] | outcome [8] | outcome [9] | outcome [10] | outcome [11] | outcome [12] | outcome [13] | outcome [14] | outcome [15] | outcome [16] | outcome [17]

CCC(C(=O)Nc1ccccc1OC)n1c(C(=O)OC)cc2ccsc21 (stereo not given)
inactive: outcome [1] | outcome [2] | outcome [3] | outcome [5] | outcome [6] | outcome [7] | outcome [8] | outcome [9] | outcome [10] | outcome [11] | outcome [12] | outcome [13] | outcome [14] | outcome [16] | outcome [17]
active: potentiation [4] 17% | potentiation [15] 75.5%

COc1ccc(NS(=O)(=O)c2cccc(C(=O)N3CCN(Cc4cc(OC)ccc4OC)CC3)c2)cc1
inactive: outcome [1] | outcome [2] | outcome [3] | outcome [4] | outcome [5] | outcome [6] | outcome [7] | outcome [8] | outcome [9] | outcome [10] | outcome [11] | outcome [12] | outcome [13] | outcome [14] | outcome [15] | outcome [16] | outcome [17]

Cc1cc(N2CCN(C)CC2)n2cc(-c3ccc(F)cc3)nc2n1
inactive: outcome [1] | outcome [2] | outcome [4] | outcome [5] | outcome [6] | outcome [7] | outcome [8] | outcome [9] | outcome [10] | outcome [11] | outcome [12] | outcome [13] | outcome [14] | outcome [16] | outcome [17]
active: potentiation [3] 11% | potentiation [15] 26.1%

O=C(NCc1ccccc1Cl)/C(=C\c1cccnc1)NC(=O)c1ccccc1
inactive: outcome [1] | outcome [2] | outcome [3] | outcome [4] | outcome [5] | outcome [6] | outcome [7] | outcome [8] | outcome [9] | outcome [10] | outcome [11] | outcome [12] | outcome [13] | outcome [14] | outcome [15] | outcome [16] | outcome [17]

CCOc1nc(C)cc(C)c1S(=O)(=O)c1cccc(C)c1
inactive: outcome [1] | outcome [2] | outcome [3] | outcome [4] | outcome [5] | outcome [6] | outcome [7] | outcome [8] | outcome [9] | outcome [10] | outcome [11] | outcome [12] | outcome [13] | outcome [14] | outcome [15] | outcome [16] | outcome [17]
